Measured values from PubChem BioAssay (NCATS).

Biological target: Glucocorticoid receptor (Homo sapiens) (UniProt P04150)
Assay: GR-EFC Redistribution (AID 451)
Conditions: CHO-K1 GR-EFC translocation, beta-gal luminescence, 2 h; calls by dose curve
Outline: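 CHO-K1 cells expressing nuclear EA and GR-ED fragments of b-gal; compounds titrated up to 46 uM final, 2 h at 37 C. GR nuclear translocation read as complemented b-gal luminescence after 1 h RT detection.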
Potency means the concentration at half of the fitted maximal effect.

Sequence of Glucocorticoid receptor (Homo sapiens) (P04150 whole entry, looked up): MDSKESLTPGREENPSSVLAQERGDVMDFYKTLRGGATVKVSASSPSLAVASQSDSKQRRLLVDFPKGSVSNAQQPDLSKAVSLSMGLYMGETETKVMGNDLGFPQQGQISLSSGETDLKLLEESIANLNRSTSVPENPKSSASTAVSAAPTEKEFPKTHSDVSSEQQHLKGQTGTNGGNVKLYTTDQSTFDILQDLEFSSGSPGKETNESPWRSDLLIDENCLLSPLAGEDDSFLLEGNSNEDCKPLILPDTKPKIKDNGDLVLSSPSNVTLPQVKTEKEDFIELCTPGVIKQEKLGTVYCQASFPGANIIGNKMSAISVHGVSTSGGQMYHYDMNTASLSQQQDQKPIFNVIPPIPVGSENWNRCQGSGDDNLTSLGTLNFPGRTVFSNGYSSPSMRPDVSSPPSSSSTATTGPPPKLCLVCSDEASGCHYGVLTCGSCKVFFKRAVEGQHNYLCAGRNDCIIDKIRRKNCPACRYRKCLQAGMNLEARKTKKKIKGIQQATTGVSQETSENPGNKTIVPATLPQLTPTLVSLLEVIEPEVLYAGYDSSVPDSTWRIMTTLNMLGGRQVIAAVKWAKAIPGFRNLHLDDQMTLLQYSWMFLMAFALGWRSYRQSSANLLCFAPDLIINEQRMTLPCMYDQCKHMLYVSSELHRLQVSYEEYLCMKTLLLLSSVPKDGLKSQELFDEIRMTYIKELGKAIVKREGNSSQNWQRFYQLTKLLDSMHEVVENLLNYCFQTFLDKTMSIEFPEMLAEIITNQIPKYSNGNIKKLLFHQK

Potency, inactive:
O=C(Nc1cccc(F)c1)N1CCC2(CC1)CCN(C(=O)c1csnn1)CC2 > 46 µM
COC(=O)N1CCC2(CC1)CCN(c1ccccc1)CC2 > 46 µM
N#Cc1cccc(NC(=O)N2CCC3(CC2)CCN(C(=O)c2ccco2)CC3)c1 > 46 µM
O=C(c1cnccn1)N1CCC[C@@]2(CCN(c3ccncc3)C2)C1 > 46 µM
CS(=O)(=O)N1CCC2(CC1)CN(Cc1cc(C(F)(F)F)cc(C(F)(F)F)c1)C2 > 46 µM
Cn1cccc1C(=O)N1CCC[C@@]2(CCN(Cc3cc(C(F)(F)F)cc(C(F)(F)F)c3)C2)C1 > 46 µM
N#Cc1ccc(CN2CCCC3(CCN(C(=O)c4cccc(F)c4)CC3)C2)cc1 > 46 µM
COc1ccc(NC(=O)N2CC3(CCN(C(C)=O)CC3)C2)cc1 > 46 µM
N#Cc1cccc(NC(=O)N2CCC3(CC2)CCN(C(=O)c2csnn2)CC3)c1 > 46 µM
COc1ccccc1CN1CCC2(CC1)CCN(C(C)=O)CC2 > 46 µM
Cc1noc(C)c1C(=O)N1CCC2(CCN(C(=O)Nc3ccccc3)CC2)CC1 > 46 µM
O=C(Oc1ccccc1)N1CCC2(CC1)CN(c1ccccc1)C2 > 46 µM
COC(=O)N1CCC[C@@]2(CCN(C(c3ccccc3)c3ccccc3)C2)C1 > 46 µM
Cn1cccc1C(=O)N1CCC2(CC1)CCN(c1ccccc1)CC2 > 46 µM
CC(=O)N1CCC2(CC1)CN(c1ccccn1)C2 > 46 µM
CS(=O)(=O)N1CCC2(CC1)CN(c1cccc(-c3ccccc3)c1)C2 > 46 µM
CC(C)CN1CC[C@@]2(CCCN(C(=O)c3cnccn3)C2)C1 > 46 µM
Cn1cccc1C(=O)N1CCC2(CCCN(c3ccccc3)C2)CC1 > 46 µM
O=C(c1csnn1)N1CCC[C@@]2(CCN(Cc3nccs3)C2)C1 > 46 µM
O=C(c1ccco1)N1CCC2(CC1)CN(Cc1cc(C(F)(F)F)cc(C(F)(F)F)c1)C2 > 46 µM
CC(C)NC(=O)N1CC[C@@]2(CCCN(C(=O)c3cc(C(F)(F)F)cc(C(F)(F)F)c3)C2)C1 > 46 µM
COCC(=O)N1CCC[C@@]2(CCN(Cc3ccccc3OC)C2)C1 > 46 µM
COc1ccccc1CN1CCCC2(CCN(S(C)(=O)=O)CC2)C1 > 46 µM
O=C(c1cc(C(F)(F)F)cc(C(F)(F)F)c1)N1CCC[C@@]2(CCN(Cc3ccncc3)C2)C1 > 46 µM
Cc1cccc(CNc2ncnc3ccc(-c4cccc(C#N)c4)cc23)c1 > 46 µM
O=C(c1ccncc1)N1CCC2(CC1)CCN(c1cccc(-c3ccccc3)c1)CC2 > 46 µM
CS(=O)(=O)N1CCC2(CC1)CN(Cc1nccs1)C2 > 46 µM
c1ccc(-c2cccc(N3CC[C@@]4(CCCNC4)C3)c2)cc1 > 46 µM
CC(=O)N1CCC2(CC1)CN(c1ccccc1)C2 > 46 µM
CC(C)CN1CC[C@@]2(CCCN(S(=O)(=O)c3ccccc3)C2)C1 > 46 µM
Cc1noc(C)c1C(=O)N1CCC[C@@]2(CCN(Cc3ccccc3)C2)C1 > 46 µM
O=C(c1csnn1)N1CCC2(CC1)CN(c1ccccc1)C2 > 46 µM
COCC(=O)N1CCC[C@@]2(CCN(C(=O)Nc3cccc(F)c3)C2)C1 > 46 µM
O=C(c1csnn1)N1CCC2(CC1)CN(c1ccccn1)C2 > 46 µM
COc1ccc(C(=O)N2CCC3(CCN(C)CC3)CC2)cc1 > 46 µM
CS(=O)(=O)N1CCC2(CCCN(C(=O)Nc3cccc(C#N)c3)C2)CC1 > 46 µM
Cc1noc(C)c1C(=O)N1CCC2(CCN(Cc3cc(C(F)(F)F)cc(C(F)(F)F)c3)CC2)CC1 > 46 µM
CC(C)NC(=O)N1CC2(CCN(C(=O)c3ccco3)CC2)C1 > 46 µM
CC(=O)N1CCC2(CC1)CN(C(c1ccccc1)c1ccccc1)C2 > 46 µM
COc1ccc(NC(=O)N2CC[C@@]3(CCCN(C(=O)c4csnn4)C3)C2)cc1 > 46 µM
